SMILES strings stand for the structures. The campaign covered roughly 16,000 compounds. About 5,800 (36%) were called active. Another 23% or so got no clear call; they are omitted. The list shows a part of the results. Unmarked numbers belong to inactive results. The call rests on the fitted dose curve; in most records, active means well fitted curve in the direction sought with a large enough effect; inconclusive means small, poorly fitted or top-dose-only effect, or effect the other way; inactive means no such curve, though single readings can be large or run the other way.
On the % scale 0 is the no-effect control and ±100 the full control effect.

Cytochrome P450 2C19 (Homo sapiens), sequence (P33261 whole entry, looked up): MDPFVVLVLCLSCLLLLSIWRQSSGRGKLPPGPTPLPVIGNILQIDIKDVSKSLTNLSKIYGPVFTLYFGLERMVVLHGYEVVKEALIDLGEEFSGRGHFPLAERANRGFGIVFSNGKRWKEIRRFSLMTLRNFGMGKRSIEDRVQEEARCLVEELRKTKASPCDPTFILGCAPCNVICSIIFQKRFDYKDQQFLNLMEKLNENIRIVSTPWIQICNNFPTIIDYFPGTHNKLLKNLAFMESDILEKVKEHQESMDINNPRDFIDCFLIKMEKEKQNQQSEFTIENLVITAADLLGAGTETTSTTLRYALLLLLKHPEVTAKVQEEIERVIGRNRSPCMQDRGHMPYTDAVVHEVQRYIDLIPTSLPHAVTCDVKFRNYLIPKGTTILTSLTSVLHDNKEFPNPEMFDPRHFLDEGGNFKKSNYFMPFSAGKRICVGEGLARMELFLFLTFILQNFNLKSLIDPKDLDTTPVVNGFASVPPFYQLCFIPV

The assay concerns the target Cytochrome P450 2C19 (Homo sapiens) (UniProt P33261). The assay is described as follows: Cytochrome panel assay with activity outcomes. The note with it: recombinant CYP, pro-luciferin dealkylation, luminescence, p450-cyp2c19; series mostly up to 57.1 µM; activity, negative = inhibition: at the top concentration.
Turning to `Nc1ccccc1N=Nc1c(S(=O)(=O)O)cc2cc(S(=O)(=O)O)cc(O)c2c1O`, the “activity, negative = inhibition” value was -13.7% [at 11.4 µM].
In the case of `O[C@@H](C1=C/C(=C\c2ccncc2)c2ccccc21)c1ccncc1`, the AC50 (as a rule, the concentration at which the activity in the assay is half-maximal) was 0.158 µM (active).
As to `CN(C(=S)NC(=O)c1ccccc1Br)C1CCCCC1`, the AC50 is 7.94 µM (active).
On to `O=c1[nH]c2cc(Br)cnc2nc1/C=C(\O)c1ccc(F)cc1`, for which the “activity, negative = inhibition” value was -27.4%.
On to `O=C(NCCNS(=O)(=O)c1ccc(Cl)cc1)c1cc(OCC(F)(F)F)ccc1OCC(F)(F)F`, for which the AC50 was 2.51 µM (active).
On the same count and under the same terms, in the case of `CCOc1ccc2nc(N3CCCCCC3)sc2c1` it was 3.98 µM (active).
`CC1CC2(CCCCC2)N2C(=O)C(=O)c3cccc1c32` (configuration not stated): the AC50 is 2.82 µM (active).
In the case of `CCC(=O)N(Cc1ccco1)c1nc(-c2ccccc2)cs1`, the AC50 is 5.62 µM (active).
`NCCCCCc1nnc(SCc2ccc(Cl)cc2Cl)o1`: the AC50 was 5.62 µM (active).
With `CC(C)N1CCN(c2ccncc2S(=O)(=O)N2CCCCC2)CC1`, the activity, negative = inhibition was -23.9% [at 11.4 µM].
On the same count and under the same terms, for `CC1(C)O[C@H]2C[C@@H]3[C@H]4CCC5=CC(=O)CC[C@@]5(C)[C@]4(F)[C@@H](O)C[C@@]3(C)[C@@]2(C(=O)CCl)O1` the value was -28.9% [at 25.6 µM].
With `COC(=O)c1c(-c2ccc3ccccc3c2)csc1NC(=O)Cc1ccc(OC)c(OC)c1`, the AC50 was 1.41 µM (active).
Regarding `CC(=O)Nc1sc2c(c1CN1CCN(C)CC1)CCCC2`, the AC50 was 6.31 µM (active).
As for `OCC1CCCN(Cc2ccc(-c3ccccc3)cc2)C1` (configuration not stated), the “activity, negative = inhibition” value was 8.82%.
As to `CC(C)(C)c1ccc(OC(=O)Nc2ccc(O)c(C(=O)O)c2)cc1`, the activity, negative = inhibition is 41.8% [at 11.4 µM].
With `COc1ccc(-c2cc(C(F)(F)F)nc(N3CCCCC3)n2)cc1OC`, the AC50 was 3.16 µM (active).
On the same count and under the same terms, in the case of `C/C(=N\NC(=O)CSCc1ccc(Cl)cc1)c1ccc2c(c1)OCCO2` it was 1.26 µM (active).
Take `CC(C)C(NC(=O)OCc1ccccc1)C(=O)O` (configuration not stated): the “activity, negative = inhibition” value is -12.5%.
`CC1(C)Oc2ccc(NC(=O)c3ccco3)cc2O1`: the AC50 was 14.1 µM (active).
The same measure, in the same setting: for `COc1cccc(Cn2c(=O)c(-c3cccc(C#N)c3)nc3cnc(OC)nc32)c1` the value was 10 µM (active).
`Cc1nc2c(ccc3nc(NC(=O)c4ccc5c(c4)OCCO5)sc32)s1`: the AC50 is 2.51 µM (active).
In the case of `COC(=O)N1CC(=O)N(OC)C1c1ccc(Cl)cc1Cl` (configuration not stated), the AC50 is 5.62 µM (active).
`O=C(N/N=C/c1cccc([N+](=O)[O-])c1)c1cc2c(ccc3ccccc32)o1`: the “activity, negative = inhibition” value was 5.13%.
As for `CCCCn1nnnc1SCC(=O)N1CCCC1`, the AC50 is 25.1 µM (active).
Same read-out and setting: for `CCN(CC)C(=O)CSc1nc2ccc(NC(=O)CSc3nnc(COc4ccccc4C)n3C)cc2s1` the value was 2.82 µM (active); for `Cc1ccc(CCN2CC(C(=O)NCCCN(C)Cc3ccccc3)CC2=O)cc1` (configuration not stated), “inactive”.
As to `COc1ccc2c(OC)c3ccoc3nc2c1OC`, the activity, negative = inhibition is -42.9% [at 25.6 µM].
As to `Cn1cc(-c2nc3cncnc3n(Cc3ccc(F)cc3)c2=O)c2ccccc21`, the “activity, negative = inhibition” value was -2.82%.
On the same count and under the same terms, in the case of `CC(=O)OC[C@@H]1O[C@@H](O/N=C2/C[C@@H](O)[C@@H](O)[C@@H]3[C@@H]4C(=O)N(C[C@@H]5CCCO5)C(=O)[C@H]4CC[C@@H]23)[C@H](OC(C)=O)[C@H](OC(C)=O)[C@@H]1OC(C)=O` it was 3.68% [at 11.4 µM].
With `COc1ccc(CNc2ncnc3ccc(-c4ccccc4OC)cc23)c(OC)c1`, the AC50 was 7.94 µM (active).
As for `CN(C)c1cc(-c2cccc(NS(C)(=O)=O)c2)ncn1`, the “activity, negative = inhibition” value was -19%.
Turning to `Cc1cccc(C)c1NC(=O)Nc1ccc(S(N)(=O)=O)cc1`, the activity, negative = inhibition was 23.1% [at 11.4 µM].
On the same count and under the same terms, in the case of `CCN(CC)C(=O)c1ccc(O)c(OC)c1` it was 2.06% [at 25.6 µM].
Turning to `COc1ccc(-c2nc3cnc(N4CCN(C)CC4)nc3n(CCC#N)c2=O)cc1`, the AC50 result is “inactive”.
On the same count and under the same terms, in the case of `COC(=O)c1ccccc1-c1ccc(/C=C2\C(=O)N(c3ccccc3)N=C2c2ccccc2)o1` it was 1.41 µM (active).
Take `N[C@@](CCc1ccccc1)(C(=O)O)c1ccccc1`: the activity, negative = inhibition was -19.5% [at 11.4 µM].
In the case of `Cc1ccc(SCCNC(=O)c2ccccc2)cc1`, the AC50 was 6.31 µM (active).
As for `Cc1cccc(NC(=O)CCSc2nc(C)cc(C)n2)c1`, the AC50 is 4.47 µM (active).
As to `COc1ccc(-c2cc(C3CCN(c4cc(Cl)nc(N)n4)CC3)[nH]n2)cc1`, the concentration at half-maximal activity (AC50) was 3.16 µM (active).
Consider `CCCOc1ccccc1C1CC(=O)NC(C)=C1C(=O)OCC(C)C` (configuration not stated), for which the AC50 was 1.41 µM (active).
Regarding `CCN(CC)CCOC(=O)C1(c2ccc([N+](=O)[O-])cc2)CCCC1`, the “activity, negative = inhibition” value was -32.9%.
As for `C1CCC(N=C(NC23CC4CC(CC(C4)C2)C3)N2CCOCC2)CC1`, the “activity, negative = inhibition” value is 28.2%.
Consider `COc1cc2c(cc1OC)[C@H](c1ccccc1)CN(C)CC2`, for which the “activity, negative = inhibition” value was -2.52%.
On the same count and under the same terms, for `COCCCNC(=O)c1ccc2c(=O)n(CC3CCCO3)c(=S)[nH]c2c1` (configuration not stated) the value was 12%.
Take `O=C(c1csnn1)N1CCC2(CC1)CCN(c1ccccc1)CC2`: the “activity, negative = inhibition” value was -19.6%.
Take `CN(C)C(=O)c1ccc(-c2cncnc2N2CCNCC2)cc1`: the “activity, negative = inhibition” value is 5.63%.
On the same count and under the same terms, in the case of `O=C1C2=C(Nc3cc([N+](=O)[O-])ccc3N2)O[C@@H]1c1ccc([C@H]2OC3=C(Nc4ccc([N+](=O)[O-])cc4N3)C2=O)cc1` it was -18.1% [at 11.4 µM]; in that of `C#CCCCO/N=C1/C[C@@H](O)[C@@H](O)[C@@H]2[C@@H]3C(=O)N(CCC(=O)OCC)C(=O)[C@H]3CC[C@@H]12`, -1.53% [at 11.4 µM].
Same read-out and setting: in the case of `CC1(C)O[C@@H]2O[C@H]([C@@H]3COC(C)(C)O3)[C@H](N)[C@H]2O1` it was 14.5% [at 11.4 µM].
Take `NC[C@](O)(CS(=O)(=O)O)c1ccc(Cl)cc1`: the “activity, negative = inhibition” value is 16%.
Consider `CC1CCc2c(C(=O)Nc3nccs3)csc2C1` (configuration not stated), for which the AC50 is 2.82 µM (active).
For the compound `Cc1cc(C)cc(C(=N)c2ccccc2Cc2cccc3ccccc23)c1`, the AC50 is 1.58 µM (active).
On to `CCN=C1NN=C(c2ccc(C)cc2)CS1`, for which the AC50 is 10 µM (active).
On the same count and under the same terms, for `COC(=O)N1CCC2(CCCN(c3ccccn3)C2)CC1` the value was 3.16 µM (active); for `COc1ccc(Nc2ncnc3sc(-c4ccccc4)cc23)cc1`, 3.16 µM (active); for `COC(=O)c1c(NC(C)=O)sc(Cc2ccccc2)c1C`, 4.47 µM (active).
For `CN(C(=S)Nc1ccccc1F)C1(c2ccccc2Cl)CCCCC1=O` (configuration not stated), the AC50 is 1.26 µM (active).

For the origin of these results see PubChem BioAssay AID1851 (National Center for Advancing Translational Sciences (NCATS), 2009).
